Four compounds from PubChem BioAssay (NCATS) can be followed below.

The target in assay [1] is Lysosomal acid glucosylceramidase (Homo sapiens) (UniProt P04062). The experiment in a line: Glucocerebrosidase-p2 (AID 348; in the data active = potency below about 10 µM; also: potency is read from the fitted curve at half-maximal effect). The following applies: purified GBA, blue fluorogenic substrate, 40 min. The method in brief: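 Compounds titrated from 0.6 nM upwards against 0.2 nM enzyme in pH 5.9 citric acid/KH2PO4, taurocholate, tween-20; blue fluorogenic substrate 80 uM, 40 min room temperature, stopped and read Ex 365/Em 440 for AC50.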

The target in assay [2] is Cytochrome P450 1A2 (Homo sapiens) (UniProt P05177). The experiment in a line: p450-cyp1a2 (AID 410; calls by dose curve; also: potency is read from the fitted curve at half-maximal effect). The following applies: recombinant CYP1A2, luciferin-ME demethylation, luminescence; series mostly up to 57 µM. The essentials:
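20nM CYP1A2 with 100uM Luciferin-ME (at Km) in 100mM KPO4; compound preincubated 10 min, NADPH regeneration added, 60 min at room temperature. Luciferin quantified by luminescence after detection reagent; normalized to 57 uM furafylline.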

The target of assay [3] is Glucocorticoid receptor (Homo sapiens) (UniProt P04150). The experiment in a line: GR-GFP Redistribution (AID 450;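 active = compounds whose dose series gives a full or clear partial fitted curve of increased nuclear translocation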; also: potency is read from the fitted curve at half-maximal effect). The following applies: U2OS GR-GFP nuclear translocation, laser cytometry, 2 h.
The target is the same in assay [4]. The experiment in a line: GR-EFC Redistribution (AID 451; calls by dose curve; also: potency is read from the fitted curve at half-maximal effect). The following applies: CHO-K1 GR-EFC translocation, beta-gal luminescence, 2 h. The essentials: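 Translocation of GR-ED fusion to nuclear EA restores b-gal, read by luminescence after 1 h room-temperature detection. Engineered CHO-K1 biosensor cells, 1,000/well, exposed 2 h at 37 C to titrations up to 46 uM final.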

In assay [5] the target is 3',5'-cyclic-AMP phosphodiesterase 4B (Homo sapiens) (UniProt Q07343). The experiment in a line: qHTS Assay for Inhibitors of PDE-IV (AID 607; active = well fitted activation curve with a large enough effect in the main read-out, with a control signal flat, not every such curve was filed as active; also: % of control where 0% means no effect). The following applies: HEK293 ACTOne CNG channel cells, membrane potential fluorescence; series mostly up to 22.9 µM. The method in brief:
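The readout is membrane depolarisation from a cAMP-sensing CNG channel, detected with a potential dye at ex 535/em 590. Cells were HEK293-derived (endogenous PDE-IV) at 1000 cells/well, titrated up to 22.9 uM final.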
In general terms: qHTS replaces the single test concentration by a dilution series.

Assay [6] concerns the target Cytochrome P450 2C9 (Homo sapiens) (UniProt P11712). The experiment in a line: qHTS Assay for Inhibitors and Substrates of Cytochrome P450 2C9 (AID 883). Also: potency is read from the fitted curve at half-maximal effect; nearly all actives have a fitted effect of over 60% in size. The following applies: recombinant CYP2C9, luciferin-H luminescence, 60 min; series mostly up to 57.1 µM. The method in brief:
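Turnover of Luciferin-H (100uM, KM) by 10nM human CYP2C9 was measured over 60 min at 37C with NADPH regeneration; inhibitors and some substrates reduce luminescence. Data normalized to sulphaphenazole 57uM.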

Assay [7] in a line: qHTS Assay for Identification of Small Molecule Agonists for Hypoxia Response Element Signaling Pathway (AID 914; active = well fitted activation curve with a large enough effect in the signal ratio, with a control signal flat, not every such curve was filed as active; the % refers to the signal ratio; also: potency is read from the fitted curve at half-maximal effect). Conditions: ME-180 HRE-bla reporter, beta-lactamase ratio, CoCl2, 17 h; activation: hits give high values. The method in brief: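 HRE-bla ME-180 cells with beta-lactamase reporter under hypoxia response element, compounds with EC50 CoCl2 for 17 hours at 37 C. CCF4 substrate, 460nm/530nm emission ratio gave %Activity; AC50 from titration series.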

Assay [8] deals with Dual specificity protein kinase CLK4 (Homo sapiens) (UniProt Q9HAZ1). Nature of the assay: qHTS Assay for Inhibitors of CDC-like Kinase 4 (ADP-Glo Assay) (AID 1771). Also: nearly all actives have a fitted effect of over 70% in size. Also: potency is read from the fitted curve at half-maximal effect. The following applies: recombinant CLK4, ADP-Glo luminescence; series mostly up to 80 µM. The essentials: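 25 nM Clk4 with 100 uM RS repeat peptide and 1 uM ATP (final) in buffer with 2 mM MgCl2, 0.5 mM EGTA, 2.5 mM DTT, 0.01% Triton X-100; 1 h at room temperature; ADP-Glo luminescence for ADP formed.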

The target is the same in assay [9]. The experiment in a line: qHTS Assay for Inhibitors of CDC-like Kinase 4 (ADP-FP Assay) (AID 1795). Also: % is scaled to controls: 0 for no effect and ±100 for the full control effect; nearly all actives have a fitted effect of over 60% in size. Conditions: Transcreener ADP fluorescence polarization; series mostly up to 50 µM. The essentials: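 Clk4 6.25 nM; RS peptide 100 uM; ATP 1 uM; 25 mM Tris pH 7.5, 10 mM MgCl2; 1 h reaction. ADP detected via antibody/orange tracer FP displacement; TG003 positive control.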

In assay [10] the target is Ubiquitin carboxyl-terminal hydrolase 1 (Homo sapiens) (UniProt O94782). Nature of the assay: Inhibitors of USP1/UAF1: Pilot qHTS (AID 504865).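 Also: rhodamine fluorescence freed from ubiquitin-rhodamine substrate followed over time; top concentration of the series differs between compounds; % is scaled to controls: 0 for no effect and ±100 for the full control effect; nearly all actives have a fitted effect of over 35% in size.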 Conditions: purified USP1/UAF1, Ub-rhodamine cleavage fluorescence; series mostly up to 54.9 µM. The method in brief: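 In 50mM HEPES pH 7.8 containing 0.5mM EDTA, 1mM TCEP, 0.1 mg/ml BSA and 0.01% Tween-20, 1nM USP1/UAF1 is exposed to compound for 15 min, then Ub-Rho (150nM final) is added and fluorescence is read over time.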

Assay [11] in a line: Primary qHTS for small molecule stabilizers of the endoplasmic reticulum resident proteome: Secreted ER Calcium Modulated Protein (SERCaMP) assay (AID 1508630). Also: % is scaled to controls: 0 for no effect and ±100 for the full control effect. The following applies: SH-SY5Y GLuc-SERCaMP (Gaussia luciferase released on ER calcium loss) secretion, thapsigargin, luminescence; series mostly up to 38.4 µM. The essentials:
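GLuc-SERCaMP-expressing SH-SY5Y cells, pretreated 16 h with compound, are challenged with thapsigargin to empty ER calcium stores; after 4 h, coelenterazine is added directly to the medium and luminescence is imaged.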

The nature of assay [12]: AP1 Signaling Pathway (AID 357; active = well fitted curve in either direction with a large enough effect, not every such curve was filed as active;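 also: ME-180 reporter cells stimulated with EGF at its EC50 level; % is scaled to controls: 0 for no effect and ±100 for the full control effect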). The following applies: ME-180 AP-1-bla reporter, EGF-induced, beta-lactamase ratio, 5 h; at 7.69 µM (top of the series) unless noted. The essentials:
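In this screen, ME-180 cells in Opti-MEM with 0.5% dialyzed FBS received EC50 EGF and compound titrations for 5 h. AP-1 reporter beta-lactamase was detected via CCF4 ratio, giving AC50 for positive and negative modulators.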

Assay [13] is described as follows: NFAT Signaling Pathway (AID 444; active = well fitted curve in either direction with a large enough effect, not every such curve was filed as active;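 also: carbachol stimulus at about its EC50 of 1 µM final; % is scaled to controls: 0 for no effect and ±100 for the full control effect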). The following applies: Jurkat NFAT-bla M1, carbachol, beta-lactamase ratio, 5 h; at 7.69 µM (top of the series) unless noted. The essentials:
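Read-out: CCF4 FRET ratio (460 nm/530 nm) after 1 h RT dye loading, used for %activity and AC50 from titration series. Cells: Jurkat NFAT-β-lactamase/M1 line, treated with compound plus 1 uM carbachol for 5 h, 37 °C.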

A short description of assay [14]: Stat Signaling Pathway (AID 446; active = well fitted curve in either direction with a large enough effect, not every such curve was filed as active;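 also: ME-180 cervical cancer cells given 40 pM IL-6 alongside compound; SIE-controlled beta-lactamase reporter measured as 460/530 nm FRET emission ratio; % is scaled to controls: 0 for no effect and ±100 for the full control effect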). Conditions: ME-180 SIE beta-lactamase reporter, IL-6 stimulated, 5 h; at 7.69 µM (top of the series) unless noted. The method in brief: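 Screening format detects activators and inhibitors alike: ME-180 SIE-bla cells stimulated at 40 pM IL-6 for 5 hrs with compound, then dual-emission beta-lactamase read at 405 nm excitation.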

In assay [15] the target is Mitogen-activated protein kinase 10 (Mus musculus) (UniProt Q61831). The experiment in a line: JNK3 AlphaScreen Assay (AID 530; active = well fitted curve in either direction with a large enough effect, not every such curve was filed as active). The following applies: JNK3 lysate, c-Jun phosphorylation; series mostly up to 57.1 µM. The essentials:
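Compound titrations were preincubated 15 minutes at room temperature with substrate, antibody and pre-activated JNK3-containing HepG2 lysate. Reactions were started with 10 uM ATP and stopped with EDTA-containing bead buffer for AlphaScreen detection.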
(Alpha assays give light when donor and acceptor beads are brought close together.)

The target of assay [16] is Cytochrome P450 3A4 (Homo sapiens) (UniProt P08684). Nature of the assay: qHTS Assay for Activators of Cytochrome P450 3A4 (AID 885). Also: nearly all actives have a fitted effect of over 65% in size. The following applies: recombinant CYP3A4, Luciferin-PPXE luminescence, 60 min; series mostly up to 57.1 µM. The essentials: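 Steps: enzyme/substrate mix dispensed; compound added, 10 min RT; NADPH regeneration solution added, 60 min RT; luciferin detection buffer stops reaction; 20 min later luminescence measured.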

Assay [17] deals with Cytochrome P450 2C19 (Homo sapiens) (UniProt P33261). Nature of the assay: qHTS Assay for Inhibitors and Substrates of Cytochrome P450 2C19 (AID 899). Also: potency is read from the fitted curve at half-maximal effect; nearly all actives have a fitted effect of over 60% in size. The following applies: recombinant CYP2C19, luciferin-H EGE luminescence; series mostly up to 57.1 µM. The method in brief:
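Reactions contain 5nM enzyme, 10uM Luciferin-H EGE (KM) and 50mM KPO4; compound preincubates 10 min at 37C, NADPH regeneration starts turnover for 60 min. Luminescence after detection reagent gives activity.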

Assay [18] has as its target Cytochrome P450 3A4 (Homo sapiens) (UniProt P08684). The experiment in a line: qHTS Assay for Inhibitors and Substrates of Cytochrome P450 3A4 (AID 884). Also: potency is read from the fitted curve at half-maximal effect; nearly all actives have a fitted effect of over 50% in size. Conditions: recombinant CYP3A4, Luciferin-PPXE luminescence; series mostly up to 57.1 µM. The method in brief: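 20 nM human CYP3A4 with 25 uM Luciferin-PPXE (at KM) in 200 mM KPO4, preincubated 10 min with compound; NADPH regeneration started a 60 min RT reaction. Luciferin detected by luminescence, normalized to 57 uM ketoconazole as full inhibition.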

A number with no mark means an inactive call. Results filed as inconclusive are left out. Calls of active or inactive are those of the source. Unless noted, calls follow the shape of the dose curve; as a rule, active = well fitted curve in the direction sought with a large enough effect; inconclusive = small, poorly fitted or top-dose-only effect, or another doubt; inactive = no such curve, though single readings can be large; an effect the other way counts as inactive or inconclusive.

Chain of Cytochrome P450 1A2 (Homo sapiens) (P05177 whole entry, looked up): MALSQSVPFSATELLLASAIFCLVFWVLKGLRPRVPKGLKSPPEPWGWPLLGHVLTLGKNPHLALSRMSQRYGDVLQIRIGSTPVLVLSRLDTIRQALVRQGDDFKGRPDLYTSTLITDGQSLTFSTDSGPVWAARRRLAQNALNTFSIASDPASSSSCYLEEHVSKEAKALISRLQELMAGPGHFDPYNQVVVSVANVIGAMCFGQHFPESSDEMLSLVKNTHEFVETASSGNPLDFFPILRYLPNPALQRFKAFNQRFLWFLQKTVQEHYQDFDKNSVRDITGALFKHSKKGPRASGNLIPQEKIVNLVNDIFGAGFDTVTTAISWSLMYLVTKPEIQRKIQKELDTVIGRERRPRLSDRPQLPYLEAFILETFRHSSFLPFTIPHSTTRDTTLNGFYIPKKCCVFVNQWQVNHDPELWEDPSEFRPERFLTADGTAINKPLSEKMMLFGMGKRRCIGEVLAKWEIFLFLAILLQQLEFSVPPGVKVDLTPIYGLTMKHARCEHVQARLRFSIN
Chain of Lysosomal acid glucosylceramidase (Homo sapiens) (P04062 whole entry, looked up): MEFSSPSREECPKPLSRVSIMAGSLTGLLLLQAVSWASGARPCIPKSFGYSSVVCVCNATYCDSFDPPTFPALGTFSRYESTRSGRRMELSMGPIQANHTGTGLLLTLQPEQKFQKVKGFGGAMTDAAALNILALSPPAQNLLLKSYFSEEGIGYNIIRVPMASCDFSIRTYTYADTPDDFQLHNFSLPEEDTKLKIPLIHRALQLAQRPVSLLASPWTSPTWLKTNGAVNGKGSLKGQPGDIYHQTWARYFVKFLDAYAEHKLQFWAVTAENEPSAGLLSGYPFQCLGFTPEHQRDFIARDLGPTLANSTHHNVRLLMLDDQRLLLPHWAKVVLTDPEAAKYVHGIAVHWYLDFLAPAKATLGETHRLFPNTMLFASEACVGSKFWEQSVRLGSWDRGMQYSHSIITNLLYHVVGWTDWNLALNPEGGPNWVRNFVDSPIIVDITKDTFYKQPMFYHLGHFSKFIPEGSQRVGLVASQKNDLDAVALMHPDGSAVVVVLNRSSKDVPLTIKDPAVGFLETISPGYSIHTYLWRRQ
Chain of Ubiquitin carboxyl-terminal hydrolase 1 (Homo sapiens) (O94782 whole entry, looked up): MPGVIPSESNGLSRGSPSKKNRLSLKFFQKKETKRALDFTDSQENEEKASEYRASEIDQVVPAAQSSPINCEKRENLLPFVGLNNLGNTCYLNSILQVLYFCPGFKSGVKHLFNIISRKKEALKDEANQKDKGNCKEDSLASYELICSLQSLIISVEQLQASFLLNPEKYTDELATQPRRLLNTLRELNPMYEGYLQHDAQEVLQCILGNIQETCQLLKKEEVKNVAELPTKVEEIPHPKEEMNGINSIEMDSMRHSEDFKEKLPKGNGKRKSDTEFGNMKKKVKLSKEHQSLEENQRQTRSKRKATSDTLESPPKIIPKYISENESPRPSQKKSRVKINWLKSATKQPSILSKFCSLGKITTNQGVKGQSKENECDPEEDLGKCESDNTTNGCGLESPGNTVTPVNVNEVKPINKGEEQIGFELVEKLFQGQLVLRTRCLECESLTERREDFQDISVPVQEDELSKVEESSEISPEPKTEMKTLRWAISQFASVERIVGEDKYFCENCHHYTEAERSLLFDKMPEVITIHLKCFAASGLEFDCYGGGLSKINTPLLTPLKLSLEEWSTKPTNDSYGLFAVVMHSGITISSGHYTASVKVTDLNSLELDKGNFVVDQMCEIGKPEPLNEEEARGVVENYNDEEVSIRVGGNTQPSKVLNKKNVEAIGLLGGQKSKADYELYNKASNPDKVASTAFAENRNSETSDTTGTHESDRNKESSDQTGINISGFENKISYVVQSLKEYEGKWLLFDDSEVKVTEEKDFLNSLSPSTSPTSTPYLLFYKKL
Chain of Glucocorticoid receptor (Homo sapiens) (P04150 whole entry, looked up, the tested form may be a part): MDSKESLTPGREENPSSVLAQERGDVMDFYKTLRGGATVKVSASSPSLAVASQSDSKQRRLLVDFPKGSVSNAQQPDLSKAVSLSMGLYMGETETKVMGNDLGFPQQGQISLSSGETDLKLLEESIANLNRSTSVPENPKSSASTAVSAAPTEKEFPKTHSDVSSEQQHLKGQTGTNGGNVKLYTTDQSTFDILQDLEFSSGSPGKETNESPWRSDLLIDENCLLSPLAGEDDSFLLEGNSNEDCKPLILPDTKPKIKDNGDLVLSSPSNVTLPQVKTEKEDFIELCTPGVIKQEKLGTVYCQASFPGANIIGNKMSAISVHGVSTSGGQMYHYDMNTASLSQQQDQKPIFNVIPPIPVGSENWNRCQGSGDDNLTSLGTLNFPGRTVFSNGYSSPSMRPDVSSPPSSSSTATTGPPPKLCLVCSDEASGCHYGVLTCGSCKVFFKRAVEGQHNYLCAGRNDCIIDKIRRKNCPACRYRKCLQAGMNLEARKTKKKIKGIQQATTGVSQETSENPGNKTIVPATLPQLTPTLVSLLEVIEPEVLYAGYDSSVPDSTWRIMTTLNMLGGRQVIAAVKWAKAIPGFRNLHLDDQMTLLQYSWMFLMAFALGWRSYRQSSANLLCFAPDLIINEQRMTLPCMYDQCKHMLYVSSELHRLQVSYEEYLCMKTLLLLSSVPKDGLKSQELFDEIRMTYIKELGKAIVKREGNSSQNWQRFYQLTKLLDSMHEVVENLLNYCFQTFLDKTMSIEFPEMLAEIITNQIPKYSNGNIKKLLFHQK
Chain of 3',5'-cyclic-AMP phosphodiesterase 4B (Homo sapiens) (Q07343 whole entry, looked up): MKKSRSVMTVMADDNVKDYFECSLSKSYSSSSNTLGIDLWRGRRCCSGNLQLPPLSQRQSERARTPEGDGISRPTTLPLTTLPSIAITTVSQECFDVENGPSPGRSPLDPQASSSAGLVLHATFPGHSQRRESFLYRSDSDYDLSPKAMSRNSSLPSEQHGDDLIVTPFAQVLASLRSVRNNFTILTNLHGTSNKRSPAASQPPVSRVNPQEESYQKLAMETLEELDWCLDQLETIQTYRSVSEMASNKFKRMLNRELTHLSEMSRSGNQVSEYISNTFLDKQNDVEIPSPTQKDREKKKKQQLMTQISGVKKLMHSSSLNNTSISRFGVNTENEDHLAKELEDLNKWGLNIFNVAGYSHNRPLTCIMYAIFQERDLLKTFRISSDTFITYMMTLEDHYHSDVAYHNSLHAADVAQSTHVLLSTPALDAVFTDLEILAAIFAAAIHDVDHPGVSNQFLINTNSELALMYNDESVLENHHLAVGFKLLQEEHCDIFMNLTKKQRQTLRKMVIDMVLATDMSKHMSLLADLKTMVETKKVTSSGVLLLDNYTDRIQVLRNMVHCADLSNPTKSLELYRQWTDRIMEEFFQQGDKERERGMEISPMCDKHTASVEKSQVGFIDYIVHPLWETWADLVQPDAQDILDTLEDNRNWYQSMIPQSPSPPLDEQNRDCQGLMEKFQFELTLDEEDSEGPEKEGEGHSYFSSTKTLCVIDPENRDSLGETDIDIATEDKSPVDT
Chain of Cytochrome P450 3A4 (Homo sapiens) (P08684 whole entry, looked up): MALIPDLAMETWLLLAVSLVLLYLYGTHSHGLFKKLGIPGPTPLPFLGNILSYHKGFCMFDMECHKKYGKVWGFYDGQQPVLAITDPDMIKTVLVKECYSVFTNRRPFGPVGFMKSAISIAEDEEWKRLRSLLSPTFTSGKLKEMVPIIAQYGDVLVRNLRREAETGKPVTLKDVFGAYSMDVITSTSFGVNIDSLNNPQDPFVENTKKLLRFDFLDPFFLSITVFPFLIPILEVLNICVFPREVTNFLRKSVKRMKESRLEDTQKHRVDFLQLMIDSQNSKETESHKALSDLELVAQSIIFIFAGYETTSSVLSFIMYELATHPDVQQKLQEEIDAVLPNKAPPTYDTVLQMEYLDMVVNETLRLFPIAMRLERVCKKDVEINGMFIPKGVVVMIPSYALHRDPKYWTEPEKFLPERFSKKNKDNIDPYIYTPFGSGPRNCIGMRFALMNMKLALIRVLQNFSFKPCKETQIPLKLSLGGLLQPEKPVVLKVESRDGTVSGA
Chain of Dual specificity protein kinase CLK4 (Homo sapiens) (Q9HAZ1 whole entry, looked up): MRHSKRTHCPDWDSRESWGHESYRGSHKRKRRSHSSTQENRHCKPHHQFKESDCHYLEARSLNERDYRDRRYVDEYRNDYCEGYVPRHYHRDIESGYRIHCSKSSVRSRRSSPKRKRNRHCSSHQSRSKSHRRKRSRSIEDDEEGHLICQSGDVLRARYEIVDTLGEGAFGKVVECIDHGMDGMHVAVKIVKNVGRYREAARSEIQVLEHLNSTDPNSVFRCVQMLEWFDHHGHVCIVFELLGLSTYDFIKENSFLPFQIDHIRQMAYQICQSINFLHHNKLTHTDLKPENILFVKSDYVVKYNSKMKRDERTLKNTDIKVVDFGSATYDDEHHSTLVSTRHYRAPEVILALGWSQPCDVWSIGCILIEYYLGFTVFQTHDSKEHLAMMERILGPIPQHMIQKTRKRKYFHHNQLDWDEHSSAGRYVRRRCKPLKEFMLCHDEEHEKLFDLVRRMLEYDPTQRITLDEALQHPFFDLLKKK
Chain of Cytochrome P450 2C19 (Homo sapiens) (P33261 whole entry, looked up): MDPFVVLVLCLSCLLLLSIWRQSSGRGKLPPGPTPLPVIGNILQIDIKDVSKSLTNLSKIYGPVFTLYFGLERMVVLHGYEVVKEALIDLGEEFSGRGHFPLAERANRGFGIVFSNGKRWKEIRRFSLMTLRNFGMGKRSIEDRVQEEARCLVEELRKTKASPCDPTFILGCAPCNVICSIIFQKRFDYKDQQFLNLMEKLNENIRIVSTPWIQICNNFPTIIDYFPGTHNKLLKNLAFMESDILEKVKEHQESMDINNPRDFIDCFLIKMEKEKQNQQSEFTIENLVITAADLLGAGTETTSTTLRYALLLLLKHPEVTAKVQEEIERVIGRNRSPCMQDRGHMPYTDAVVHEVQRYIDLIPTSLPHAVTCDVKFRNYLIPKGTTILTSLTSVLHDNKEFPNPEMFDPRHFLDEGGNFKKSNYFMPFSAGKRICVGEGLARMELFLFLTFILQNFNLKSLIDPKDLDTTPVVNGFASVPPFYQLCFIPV

On to `CN(C)c1ncc2nc(-c3ccccc3)c(=O)n(CCc3ccccc3)c2n1`, for which the Potency is above 11.4 µM in assay [1]; 20 µM (active) in [2]; above 9.22 µM in assay [3]; above 46 µM in [4]; 0.631 µM (active) in assay [6]; 3.16 µM (active) in assay [7]. Further, the Potency entry in assay [5], in assay [8], in assay [9] and in [10] was “inactive” throughout. The result in [11] was inactive.

On to `CNc1nc(-c2cccc(C#N)c2)nc2ccccc12`, for which the Potency was above 11.4 µM in assay [1]; 0.0794 µM (active) in assay [2]; above 46 µM in assay [3]; above 46 µM in assay [4]; 7.94 µM (active) in [17]; 11.2 µM (active) in assay [8]. Moreover, the activity change, negative = inhibition is -15.2% in assay [12] and 2.31% in [13]. The activity, negative = inhibition in assay [14] was 6.92%. In addition, the Potency result in assay [15], in [5], in assay [16] and in [10] was “inactive” throughout. Moreover, the result in assay [11] was inactive.

Take `Cc1ccccc1-c1nccc(NCc2cccnc2)n1`: the Potency in assay [1] was above 11.4 µM; in assay [2] it was 0.2 µM (active); in [3], above 46 µM; in assay [4] it was above 46 µM; in assay [18], 3.98 µM (active); in assay [17], 5.01 µM (active). Further, in [8], the Potency was 28.2 µM (active). Moreover, the activity change, negative = inhibition in assay [12] is 13%; in assay [13] it was 3.23%. Moreover, the activity, negative = inhibition in assay [14] is -15.6%. In addition, the Potency result in assay [15], in assay [5], in [16], in assay [9] and in assay [10] was “inactive” in each case. In assay [11], the result was inactive.

With `CCNc1ncc2nc(-c3cc(F)cc(F)c3)c(=O)n(C3CC3)c2n1`, the results for the Potency in [1] and in assay [3] were above 11.4 µM and above 9.22 µM, respectively. The activity change, negative = inhibition in assay [12] was 29.9%; in [13] it was 23.3%. Further, the activity, negative = inhibition in assay [14] is 28.9%. Also, the Potency result in [15], in [5], in assay [8], in [9] and in [10] was “inactive” each time. The result in [11] was inactive.
